From PubChem BioAssay (NCI)
Where “and” joins values, the source holds several entries; their conditions need not be identical. Identical values can stand only once. The panel holds about 83,000 compounds, 20% with a hit somewhere; the sample as a whole holds those more often.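 Single-concentration screen, 48 h exposure, 96-well plates. Endpoint: percent growth. Below 10 = active.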 Calls of active or inactive are those of the source.

Assays:
Assay in all cases: NCI-60 one-dose screen, 48 h (100 = growth as untreated, 0 = no growth, -100 = all killed)
Settings in all cases: 10 µM unless noted
SR leukemia = tested on: SR leukemia
RPMI-8226 leukemia = tested on: RPMI-8226 leukemia
OVCAR-8 ovarian = tested on: OVCAR-8 ovarian
OVCAR-5 ovarian = tested on: OVCAR-5 ovarian
OVCAR-4 ovarian = tested on: OVCAR-4 ovarian
SK-OV-3 ovarian = tested on: SK-OV-3 ovarian
IGROV1 ovarian = tested on: IGROV1 ovarian
OVCAR-3 ovarian = tested on: OVCAR-3 ovarian
HS 578T breast = tested on: HS 578T breast
NCI/ADR-RES ovarian = tested on: NCI/ADR-RES ovarian

| SMILES | growth (SR leukemia) | growth (RPMI-8226 leukemia) | growth (OVCAR-8 ovarian) | growth (OVCAR-5 ovarian) | growth (OVCAR-4 ovarian) | growth (SK-OV-3 ovarian) | growth (IGROV1 ovarian) | growth (OVCAR-3 ovarian) | growth (HS 578T breast) | growth (NCI/ADR-RES ovarian) |
| --- | --- | --- | --- | --- | --- | --- | --- | --- | --- | --- |
| CCC(C)(O)CCC(C)(O)CC (stereo not drawn) | 97.4% (inactive) | 108% (inactive) | 102% (inactive) | 114% (inactive) | 111% (inactive) | 99% (inactive) | 103% (inactive) | 107% (inactive) | 108% (inactive) | 99.2% (inactive) |
| COc1ccc2oc3cc(NCCN(C)C)ccc3c(=O)c2c1 | 38.9% (inactive) | 103% (inactive) and 73.2% (inactive) | 88% (inactive) and 63.4% (inactive) | 88.2% (inactive) and 87.1% (inactive) | 106% (inactive) and 91.7% (inactive) | 92.5% (inactive) and 55% (inactive) | 90.3% (inactive) and 88.4% (inactive) | 121% (inactive) and 107% (inactive) | 105% (inactive) and 83.9% (inactive) | 90.5% (inactive) and 69.6% (inactive) |
| C(#CCN1CCOCC1)CCCN1CCOCC1 | 124% (inactive) and 109% (inactive) | 112% (inactive) | 105% (inactive) and 106% (inactive) | 102% (inactive) and 82.7% (inactive) | 102% (inactive) | 104% (inactive) and 106% (inactive) | 116% (inactive) and 106% (inactive) |  | 112% (inactive) and 114% (inactive) | 105% (inactive) and 104% (inactive) |
| O=C(O)c1ccc2c3ccc(C(=O)O)c4c(C(=O)O)ccc(c5ccc(C(=O)O)c1c25)c43 | 104% (inactive) | 135% (inactive) | 98% (inactive) | 84.2% (inactive) | 103% (inactive) | 107% (inactive) | 42.4% (inactive) | 101% (inactive) | 107% (inactive) | 114% (inactive) |
| N#Cc1c(N)nc2c(c(-c3ccc(Cl)cc3)nn2-c2ccccc2)c1C#N | 104% [100 µM] (inactive) | 108% [100 µM] (inactive) | 99.8% [100 µM] (inactive) | 123% [100 µM] (inactive) | 111% [100 µM] (inactive) | 94.8% [100 µM] (inactive) | 99.2% [100 µM] (inactive) |  | 83.9% [100 µM] (inactive) | 101% [100 µM] (inactive) |
| OCCCc1ccccc1 | 132% (inactive) | 117% (inactive) | 104% (inactive) | 97% (inactive) | 112% (inactive) | 97.6% (inactive) | 82.4% (inactive) |  | 106% (inactive) | 108% (inactive) |
| COc1cc(NCCCCCCCNC(C)C)c2nccc(C)c2c1 | 80.1% (inactive) and 36.1% (inactive) | 81.1% (inactive) and 92.7% (inactive) | 86.4% (inactive) and 89.7% (inactive) | 88.3% (inactive) and 96.9% (inactive) | 15.8% (inactive) | 93.8% (inactive) and 72.9% (inactive) | 82.3% (inactive) and 85.9% (inactive) | 22.8% (inactive) and 26.4% (inactive) | 95% (inactive) and 68.8% (inactive) | 88.1% (inactive) and 84.6% (inactive) |
| CN(C)C(=N)N=C(N)N | 133% (inactive) | 92.2% (inactive) | 105% (inactive) | 115% (inactive) and 114% (inactive) | 96.3% (inactive) and 112% (inactive) | 106% (inactive) and 110% (inactive) | 98.7% (inactive) and 128% (inactive) |  | 144% (inactive) | 105% (inactive) and 111% (inactive) |
| Nc1nc(=S)c2[nH]cnc2[nH]1 | 5.87% (active) and 0.643% (active) | 1.54% (active) and -23.5% (active) | 12% (inactive) | -30.1% (active) | 25.1% (inactive) and 44% (inactive) | 5.43% (active) and 6.69% (active) | 27.3% (inactive) and 36.7% (inactive) | -20.3% (active) and 11.4% (inactive) | 54.1% (inactive) | 18.2% (inactive) and -50.1% (active) |
| O=C(O)C(Cc1ccc(OS(=O)(=O)Cc2ccccc2)cc1)NS(=O)(=O)Cc1ccccc1 (stereo not drawn) | 100% (inactive) and 85.8% (inactive) | 110% (inactive) and 102% (inactive) | 105% (inactive) | 123% (inactive) and 112% (inactive) | 99.8% (inactive) and 109% (inactive) | 112% (inactive) and 120% (inactive) | 106% (inactive) and 121% (inactive) |  | 106% (inactive) | 105% (inactive) and 112% (inactive) |
| O=C(O)COc1ccccc1F | 99.5% (inactive) | 98.4% (inactive) | 116% (inactive) | 104% (inactive) | 111% (inactive) | 119% (inactive) | 105% (inactive) | 108% (inactive) | 101% (inactive) | 114% (inactive) |
| Nc1ccc(Cl)c(S(=O)(=O)O)c1 | 103% (inactive) | 111% (inactive) | 93.3% (inactive) | 95.7% (inactive) | 106% (inactive) | 99.5% (inactive) | 102% (inactive) |  | 98.8% (inactive) | 103% (inactive) |
| CC1CCC(=O)N1c1ccc(N)cc1 (stereo not drawn) | 93.8% (inactive) | 103% (inactive) | 100% (inactive) | 99.9% (inactive) | 107% (inactive) | 99.3% (inactive) | 101% (inactive) |  | 108% (inactive) | 106% (inactive) |
| CC(=O)C[n+]1ccccc1Sc1ccc(Cl)cc1 | 57.4% (inactive) | 84.7% (inactive) | 92.8% (inactive) | 148% (inactive) | 93.7% (inactive) | 109% (inactive) | 101% (inactive) |  | 84.3% (inactive) | 111% (inactive) |
| COc1ccc(CCn2cnn3c(=O)c4ccccc4nc3c2=O)cc1OC | 99.4% (inactive) and 90.8% (inactive) | 95.7% (inactive) and 92.2% (inactive) | 104% (inactive) and 110% (inactive) | 99.8% (inactive) and 121% (inactive) | 97.3% (inactive) and 112% (inactive) | 112% (inactive) and 108% (inactive) | 115% (inactive) | 103% (inactive) and 115% (inactive) | 98.3% (inactive) and 115% (inactive) | 101% (inactive) and 107% (inactive) |
| O=[N+]([O-])c1cccc(N=Cc2ccccc2)c1 | 88.4% (inactive) | 101% (inactive) | 93.1% (inactive) | 107% (inactive) | 111% (inactive) | 106% (inactive) | 114% (inactive) | 122% (inactive) | 110% (inactive) | 108% (inactive) |
| O=C(O)Cc1cc(=O)[nH]n(-c2ccccc2)c1=O | 88.9% (inactive) | 117% (inactive) | 90% (inactive) | 100% (inactive) | 103% (inactive) | 98% (inactive) | 115% (inactive) | 110% (inactive) | 117% (inactive) | 115% (inactive) |
| COCCCNC1=C(C#N)C(=O)NC(c2cccs2)S1 (stereo not drawn) | 113% (inactive) | 122% (inactive) | 113% (inactive) | 109% (inactive) | 93% (inactive) | 101% (inactive) | 119% (inactive) |  | 112% (inactive) | 110% (inactive) |
| NNC(=O)Nc1ccccc1 | 96.5% (inactive) | 106% (inactive) | 109% (inactive) | 102% (inactive) | 104% (inactive) | 105% (inactive) | 102% (inactive) |  | 105% (inactive) | 105% (inactive) |
| CCN(CC)CCNC(=O)c1ccc(NCN2C(=O)NC(c3ccccc3)(c3ccccc3)C2=O)cc1 | 99.5% (inactive) and 113% (inactive) | 104% (inactive) | 99.9% (inactive) and 111% (inactive) | 104% (inactive) and 119% (inactive) | 105% (inactive) and 104% (inactive) | 123% (inactive) and 90.9% (inactive) | 144% (inactive) and 107% (inactive) | 110% (inactive) and 98.8% (inactive) | 98.4% (inactive) and 103% (inactive) | 107% (inactive) and 111% (inactive) |
| O=C1CCC(=O)N1CC1CC2CCC1C2 (stereo not drawn) | 84.7% (inactive) and 78.9% (inactive) | 71.3% (inactive) and 114% (inactive) | 98.8% (inactive) and 96.1% (inactive) | 93.8% (inactive) and 90.8% (inactive) | 91.1% (inactive) and 97.4% (inactive) | -56.3% (active) and 84% (inactive) | 105% (inactive) and 107% (inactive) |  | 115% (inactive) and 102% (inactive) | 110% (inactive) and 104% (inactive) |
| CC1(CO)CCCC1NCCNC1CCCC1(C)CO (stereo not drawn) | 95.9% (inactive) | 102% (inactive) and 97% (inactive) | 97.8% (inactive) and 102% (inactive) | 110% (inactive) and 98.9% (inactive) | 90.4% (inactive) and 101% (inactive) | 111% (inactive) and 101% (inactive) | 115% (inactive) and 107% (inactive) |  | 112% (inactive) and 106% (inactive) | 105% (inactive) and 107% (inactive) |
